Assay results reported in PubChem BioAssay (NCATS).
Activity calls are given as the source filed them. Entries that show only a call come without a potency. Calls come from the whole dose curve; as a rule, active = well fitted inhibition curve with a large enough effect; inconclusive = small, poorly fitted or top-dose-only effect; inactive = flat fitted curve, though single readings scatter.
Potency is the fitted concentration of half-maximal effect.

The compounds below were run on Nanoluciferase (engineered Oplophorus gracilirostris luciferase) (assay: Primary Nanoluciferase (NLuc) qHTS assay for identification of artifact compounds. (AID 1845222)). Details: NLuc-conditioned medium, Nano-Glo luminescence, 5 min; series mostly up to 54.1 µM.
From the text: PI: Alexander Tropsha Ph.D.
UNC Eshelman School of Pharmacy
University of North Carolina, Chapel Hill, North Carolina
Hits from high-throughput screening (HTS) of chemical libraries are often false positives due to their interference with the assay detection technology. In response to this problem, we generated the largest publicly available library of chemical liabilities and developed a free webtool to predict HTS artifacts, both of which are described herein. More specifically, we generated, curated, and integrated HTS datasets for thiol reactivity, redox activity, and luciferase (firefly and nano) activity. Using these curated datasets, we developed and validated several Quantitative Structure-Interference Relationship (QSIR) models to predict nuisance behavior. […] These models were employed for virtual profiling of the National Center for Advancing Translational Science's (NCATS) in-house library, and 256 compounds for each assay were selected for the experimental validation of nuisance behavior. The BA for these external predictions ranged from 58 to 78% for compounds within the applicability domains of the models. […] The models developed in this study, along with aggregation models previously developed by our group (SCAM Detective) were implemented in "Liability Predictor," an online tool which may be used as part of chemical library design or for triaging HTS hits. Both the models and the curated datasets are publicly available at https://liability.mml.unc.edu/.
SEQUENCE No. (e.g., 1, 2, 3, etc.); […] (e.g., Cells, Incubation, Reagent, etc.); VALUE; DESCRIPTION.
1; Reagent; 2 uL; Nanoluciferase media.
2; Compounds and control; 16 nL; Kalypsis pin tool (Wako USA) equipped with a 1536-well pin head.
4; Reagent; 2 uL; Luciferase enzyme.
6; Detection; Luminescence, ViewLux microplate reader.
NOTES (numbers refer to Sequence numbers above)
1. Medium was collected from the culture flasks of NLuc-expressing S16 cells (80% confluent) prior to cell plating, filtered through a 0.22um filter, and frozen at -20C prior to use. Media was diluted (1:55) and 2 uL was dispensed into all wells of a 1536-well assay plate (solid-bottom white plate; Greiner Bio One, Monroe, NC).
2. A Wako Pin-tool (Wako Automation, Richmond, VA) was used to transfer 16 nL of compounds (consisting of 7-plates in qHTS format, final concentration range 18.3 nM to 114 uM) or control Cilnidipine (final concentration range 623 nM to 80 uM).
3. 15 min. incubation at room temperature protected from light.
4. 2 uL of NLuc substrate (1:100 in Nano-Glo luciferase buffer; Nano-Glo luminescence assay, Promega, Madison, WI) was dispensed for a final assay volume of 4 uL.
5. Plates were centrifuged (121xg, 15 seconds) and incubated for 5 minutes.
6. Samples were read for luminescence on a ViewLux CCD imager (PerkinElmer). Data were normalized to no-enzyme (0% activity) and no-inhibitor (DMSO; 100%) controls and the resulting percent inhibition data were fitted to a 4-parameter Hill equation using NCATS in-house software.
For `C=CCn1c(=O)c2cnc(Nc3ccc(N4CCN(C)CC4)cc3)nc2n1-c1cccc(C(C)(C)O)n1`, the Potency was “inactive”. `Cc1ccc(C(=O)Nc2ccc(CN3CCN(C)CC3)c(C(F)(F)F)c2)cc1C#Cc1cnc2cccnn12` was tested, and the Potency was “inactive”. In the case of `CC(C)(O)c1cc2nc(-c3cnc(N)nc3)nc(N3CCOCC3)c2s1`, the Potency is reported as “inactive”. For `CCCCCCCCCC(=O)N[C@@H](Cc1c[nH]c2ccccc12)C(=O)N[C@H](CC(N)=O)C(=O)N[C@@H](CC(=O)O)C(=O)N[C@@H]1C(=O)NCC(=O)N[C@@H](CCCN)C(=O)N[C@@H](CC(=O)O)C(=O)N[C@H](C)C(=O)N[C@@H](CC(=O)O)C(=O)NCC(=O)N[C@H](CO)C(=O)N[C@@H]([C@@H](C)CC(=O)O)C(=O)N[C@@H](CC(=O)c2ccccc2N)C(=O)O[C@@H]1C`, the Potency was “inactive”. `CC1(O)CC(c2nc(-c3ccc4ccc(-c5ccccc5)nc4c3)c3c(N)nccn23)C1` (stereo not given) was tested, and the Potency was “inactive”. With `CC[C@@]1(O)C(=O)OCc2c1cc1n(c2=O)Cc2cc3cc(O)ccc3nc2-1` the Potency was “inactive”. With `N#CCNC(=O)c1ccc(-c2ccnc(Nc3ccc(N4CCOCC4)cc3)n2)cc1` the Potency was “inactive”. `NCC(=O)Nc1ccc(-n2nc(C(F)(F)F)cc2-c2ccc3c(ccc4ccccc43)c2)cc1` was tested, and the Potency was “inactive”. For `OCCCNc1cc(-c2ccnc(Nc3cccc(Cl)c3)n2)ccn1`, the Potency was “inactive”. In the case of `CN1CCN(Cc2ccc(NC(=O)Nc3ccc(Oc4cc(NC(=O)C5CC5)ncn4)cc3)cc2C(F)(F)F)CC1`, the Potency is reported as “inactive”. In the case of `Cc1c(CN2CCN(S(C)(=O)=O)CC2)sc2c(N3CCOCC3)nc(-c3cnc(N)nc3)nc12`, the Potency is reported as “inactive”. For `Fc1cc(-c2cccc3ncc(-c4cnn(C5CCNCC5)c4)nc23)cc(F)c1CN1CCOCC1`, the Potency was “inactive”. `O=C(Nc1cc(C(F)(F)F)cc(C(F)(F)F)c1)c1cc(Cl)ccc1O` was tested, and the Potency was “inactive”. For `Cc1c(Cn2c(C)nc3c(C(=O)O)cc(N4CCOCC4)cc32)cccc1C(F)(F)F`, the Potency was “inactive”. `CC1(C)CCC(c2ccc(Cl)cc2)=C(CN2CCN(c3ccc(C(=O)NS(=O)(=O)c4ccc(N[C@H](CCN5CCOCC5)CSc5ccccc5)c(S(=O)(=O)C(F)(F)F)c4)cc3)CC2)C1` was tested, and the Potency was “inactive”. For `CC(C)(O)CCc1ccc(OCc2cc(-c3cccc(OC(F)F)c3)c3ncccc3c2)cc1`, the Potency was “inactive”. For `Cn1cc(-c2ccncc2)c(-c2ccc(OCc3ccc4ccccc4n3)cc2)n1`, the Potency was “inactive”. `O=C(Nc1cn[nH]c1-c1nc2ccc(CN3CCOCC3)cc2[nH]1)NC1CC1` was tested, and the Potency was “inactive”. For `Cc1ccc(NC(=O)C2(c3ccc4c(c3)OC(F)(F)O4)CC2)nc1-c1cccc(C(=O)O)c1`, the Potency was “inactive”. For `CCCNC(=O)Nc1ccc(Oc2ncnc3cc(OC)c(OC)cc23)cc1Cl`, the Potency was “inactive”. For `CNC(=O)c1ccc(N2C(=S)N(c3cnc(C#N)c(C(F)(F)F)c3)C(=O)C23CCC3)cc1F`, the Potency was “inactive”. In the case of `Nc1ccccc1NC(=O)c1ccc(CNc2nccc(-c3cccnc3)n2)cc1`, the Potency is reported as “inactive”. In the case of `CN1CCC(CNc2ccc3ncc(-c4cccc(OC(F)(F)F)c4)n3n2)CC1`, the Potency is reported as “inactive”. In the case of `COC(=O)c1ccc2c(C(=Nc3ccc(N(C)C(=O)CN4CCN(C)CC4)cc3)c3ccccc3)c(O)[nH]c2c1`, the Potency is reported as “inactive”. For `Cc1ccc(C(N)=O)cc1Nc1nccc(-c2cn(C(C)C)c3cnccc23)n1`, the Potency was “inactive”. In the case of `COc1cc2c(Oc3ccc4[nH]c(C)cc4c3F)ncnc2cc1OCCCN1CCCC1`, the Potency is reported as “inactive”. In the case of `CCc1cc2c(cc1N1CCC(N3CCOCC3)CC1)C(C)(C)c1[nH]c3cc(C#N)ccc3c1C2=O`, the Potency is reported as “inactive”. `COc1c(OCCCN2CCOCC2)ccc2c3n(c(=NC(=O)c4cnc(N)nc4)nc12)CCN3` was tested, and the activity, negative = inhibition was 0.183% [at 11.6 µM] (inactive). With `CNC(=O)c1ccccc1Nc1nc(Nc2ccc(N3CCOCC3)cc2OC)ncc1Cl` the Potency was “inactive”. With `C#Cc1cccc(Nc2ncnc3cc(OC)c(OCCCCCCC(=O)NO)cc23)c1` the Potency was “inactive”. With `O=C1CCC[C@@H]2[C@H]3CCC[N+]4([O-])CCC[C@@H](CN12)[C@@H]34` (stereo not given in full) the Potency was “inactive”. For `CC[C@@H]1C(=O)N(C)c2cnc(Nc3ccc(C(=O)NC4CCC(N5CCN(CC6CC6)CC5)CC4)cc3OC)nc2N1C(C)C` (stereo not given in full), the Potency was “inactive”. For `COc1ccc2c(c1)CC[C@@H](CN(C)CC(=O)O)[C@H]2c1ccccc1`, the Potency was “inactive”. With `CNC(=O)CN1CCC(Oc2cc3c(Nc4cccc(Cl)c4F)ncnc3cc2OC)CC1` the Potency was “inactive”. In the case of `Cn1cc(-c2[nH]c3cc(NC(=O)[C@H](N)C4CCCCC4)cc4c3c2C=NNC4=O)cn1`, the Potency is reported as “inactive”. In the case of `Cc1[nH]nc2ccc(-c3cncc(OC[C@@H](N)Cc4ccccc4)c3)cc12`, the Potency is reported as “inactive”. With `CNC(=O)c1cc(Oc2ccc(NC(=O)Nc3cc(C(C)(C)C)nn3-c3ccc4ncccc4c3)c(F)c2)ccn1` the Potency was “inactive”. In the case of `Cc1cc(N2CCOCC2)cc2[nH]c(-c3c(NC[C@@H](O)c4cccc(Cl)c4)cc[nH]c3=O)nc12`, the Potency is reported as “inactive”. `Cc1cc(Nc2cc(N3CCN(C)CC3)nc(Sc3ccc(NC(=O)C4CC4)cc3)n2)n[nH]1` was tested, and the Potency was “inactive”. For `Nc1nc(NCCNc2ncc(-n3ccnc3)c(-c3ccc(Cl)cc3Cl)n2)ccc1[N+](=O)[O-]`, the Potency was 536 nM (active).
